Screening results deposited in PubChem by Sanford-Burnham Center for Chemical Genomics.
HIF-2a block: HIF-2a reporter inhibitors, primary screen, luminescence, 786-0 RCC cells | 786-0 RCC cells HIF-2a reporter, luciferase luminescence, overnight | inhibition, % at 18.8 µM | 0.72% of 360,000 active;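 active means inhibition of the luminescence signal of 40% or more relative to plate controls, in a single-dose primary screen at 18.75 µM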
CF NFkB inh: inhibitors of PAF-induced NF-kB signaling, primary screen, cell-based, GFP fluorescence, uHTS. KKLEB NF-kB-GFP reporter, GFP fluorescence overnight. inhibition, % at 5 µM. 0.86% of 360,000 active;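 active means at least 50% inhibition at 5 µM, scaled per plate between neutral and stimulator controls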;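 further: PAF is a Pseudomonas aeruginosa culture filtrate used as stimulus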
TWEAK-Fn14 inh: inhibitors of TWEAK-Fn14 signaling, primary screen, luciferase reporter cells, uHTS. TWEAK-stimulated Fn14 reporter cells, luciferase luminescence, 8 h. 2% of 360,000 active. inhibition, % at 10 µM; in the data active means inhibition above about 50%
TROY NFkB inh: inhibitors of TROY-driven NF-kB signaling, primary screen, Q293 LMP1-TROYcd cells, NF-kB luciferase, uHTS | Q293 LMP1-TROYcd NF-kB luciferase reporter, 4 h | inhibition, % at 10 µM | 0.98% of 360,000 active;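 active means compounds whose plate-normalised and pattern-corrected inhibition of the luciferase reporter signal at the single screening dose is 50% or more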
KKLEB tox: cytotoxicity in KKLEB CF airway cells, primary screen, cytotoxicity control for CF NF-kB inhibitor project, cell-based, uHTS, fluorescence assay plates; KKLEB CF airway cells viability, ATPlite luminescence, overnight; active compounds read low; cells stimulated with P. aeruginosa culture filtrate; activity change (cytotoxicity), % at 5 µM; 0.36% of 360,000 active; AID 602141, 2011;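 active means corrected activity change at or below -50% at 5 µM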
Peg3 prom inh: Peg3 promoter-driven luciferase inhibitors, primary screen, cell-based, HeLa, luciferase luminescence; HeLa PEG-Prom luciferase reporter, overnight; inhibition, % at 20 µM; 1.7% of 360,000 active; AID 588405, 2011;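 active means inhibition of at least 50% at 20 µM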
Mdm2 MdmX conf: retested Mdm2-MdmX interaction blockers, confirmation, cell-based, luminescence, single concentration, set 2; shares compounds with HIF-2a block; SaOS-2 split-luciferase Mdm2/MdmX complementation; inhibition, % at 8 µM; 99% of 740 active;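 active means mean inhibition of the luminescence signal across two replicates at or above 26 percent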
HIF-2a inh conf: HIF-2a reporter inhibitor retest, confirmation, luminescence, 786-0 RCC cells | shares compounds with HIF-2a block | HIF-2a luciferase reporter luminescence, overnight | inhibition, % at 18.8 µM | 56% of 1,800 active;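 active means mean inhibition across four replicates of at least 40 percent at the single tested concentration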
HIF-1a cs: HIF-1a luciferase reporter signal reduction – MiaPaCa-2 cells, single concentration, counter-screen for HIF-2a inhibitor project, confirmation. shares compounds with HIF-2a block. MiaPaCa-2 HIF-1a luciferase reporter, desferoxamine, overnight. inhibition, % at 18.8 µM. 72% of 1,800 active. AID 651589, 2012;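 active means mean inhibition of the reporter signal across four replicates at the single tested dose of 50% or more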
A number is an active result. An excerpt weighted towards active compounds, which were near 3.9% of everything screened.

What do the screens show for `NCCCn1cnc2ccccc21`?
HIF-2a block: 47; CF NFkB inh: inactive; TWEAK-Fn14 inh: inactive; TROY NFkB inh: inactive; KKLEB tox: inactive; Peg3 prom inh: inactive; HIF-2a inh conf: inactive; HIF-1a cs: inactive

Results for O=C(/C=C/c1cccnc1)/C=C/c1cccnc1 ?
HIF-2a block: 94.9; CF NFkB inh: 75.4; TWEAK-Fn14 inh: 100.8; TROY NFkB inh: 72.1; KKLEB tox: inactive; Peg3 prom inh: 109.0; HIF-2a inh conf: 65.9; HIF-1a cs: 106.6

How did COc1cccc(N(C(=O)CCl)C(C(=O)NCCc2ccccc2)c2cccs2)c1 (stereo unspecified) do in these assays?
HIF-2a block: 93; CF NFkB inh: 94; TWEAK-Fn14 inh: 59; TROY NFkB inh: inactive; KKLEB tox: -90; Peg3 prom inh: 109; HIF-2a inh conf: 98; HIF-1a cs: 107

How did COc1cc(/C=C/C(=O)c2ccc3c(c2)OCO3)cc(OC)c1OC do in these assays?
HIF-2a block: 44; CF NFkB inh: inactive; TWEAK-Fn14 inh: inactive; TROY NFkB inh: inactive; KKLEB tox: inactive; Peg3 prom inh: inactive; HIF-2a inh conf: inactive; HIF-1a cs: 103

How did Cc1nc([N+](=O)[O-])c(Br)n1Cc1ccc(Cl)c(Cl)c1 do in these assays?
HIF-2a block: 70; CF NFkB inh: 86; TWEAK-Fn14 inh: 81; TROY NFkB inh: inactive; KKLEB tox: inactive; Peg3 prom inh: 104; HIF-2a inh conf: inactive; HIF-1a cs: 102

What do the screens show for `CC1CCC(C(C)C)C(OC(=O)Cn2c(-c3ccc(Cl)cc3)[n+](C)c3ccccc32)C1` (stereo unspecified)?
HIF-2a block: inactive; CF NFkB inh: 55.8; TWEAK-Fn14 inh: 59.2; TROY NFkB inh: inactive; KKLEB tox: -58.0; Peg3 prom inh: 75.6; Mdm2 MdmX conf: 100.2

How did CC(=O)NC(=C(Cl)Cl)S(=O)(=O)c1ccccc1 do in these assays?
HIF-2a block: inactive; CF NFkB inh: inactive; TWEAK-Fn14 inh: inactive; TROY NFkB inh: inactive; KKLEB tox: inactive; Peg3 prom inh: inactive

Results for C=CCn1c(Sc2ncc([N+](=O)[O-])s2)n[nH]c1=O ?
HIF-2a block: 93; CF NFkB inh: inactive; TWEAK-Fn14 inh: inactive; TROY NFkB inh: inactive; KKLEB tox: inactive; Peg3 prom inh: 102; Mdm2 MdmX conf: 103

How did Nc1ccc(S(=O)(=O)Nc2nccs2)cc1N=Nc1ccccc1[N+](=O)[O-] do in these assays?
HIF-2a block: inactive; CF NFkB inh: inactive; TWEAK-Fn14 inh: inactive; TROY NFkB inh: inactive; KKLEB tox: inactive; Peg3 prom inh: inactive

How did O=C(CSc1nnc(-c2ccncc2)o1)Nc1cc(F)ccc1F do in these assays?
HIF-2a block: inactive; CF NFkB inh: inactive; TWEAK-Fn14 inh: inactive; TROY NFkB inh: inactive; KKLEB tox: inactive; Peg3 prom inh: inactive

What do the screens show for `Cc1ccccc1-n1nnnc1Sc1nnnn1-c1ccccc1`?
HIF-2a block: 49.0; CF NFkB inh: 77.6; TWEAK-Fn14 inh: 87.8; TROY NFkB inh: inactive; KKLEB tox: -69.4; Peg3 prom inh: 108.8; Mdm2 MdmX conf: 103.7; HIF-2a inh conf: inactive; HIF-1a cs: 100.3

How did C[C@@H]1COC(=O)[C@H](NC(=O)OCC2c3ccccc3-c3ccccc32)C/C=C\C[C@@H](CC(=O)N[C@@H](CO)Cc2ccccc2)C(=O)N1 do in these assays?
HIF-2a block: inactive; CF NFkB inh: inactive; TWEAK-Fn14 inh: inactive; TROY NFkB inh: inactive; KKLEB tox: inactive; Peg3 prom inh: inactive
